Screening results: PubChem, National Center for Advancing Translational Sciences (NCATS)
Tb PYK inh: qHTS of Trypanosoma Brucei Inhibitors; pyruvate kinase (Trypanosoma brucei), Q57TT1; TbPYK enzyme, Kinase-Glo Plus ATP luminescence, 45 min; Potency, µM (titrated, usually from 76.8 µM), without a hit: top-dose activity, negative = inhibition, actives largely listed as inhibitors; 410,000 compounds, 0.12% hits; AID 624173, 2012; also: potency is read from the fitted curve at half-maximal effect; nearly all actives have a fitted effect of over 50% in size
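Readout: single end-point luminescence (Kinase-Glo Plus, 10 min). Reaction conditions were TbPYK/substrate plus 130 uM ADP, 45 min at RT, pH 7.2 TEA buffer. No-enzyme wells served as controls, and data were normalized before concentration-response fitting.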
Vaccinia Venus: qHTS for Stage-Specific Inhibitors of Vaccinia Orthopoxvirus: Venus Reporter Primary qHTS. Vaccinia virus Venus reporter expression, fluorescence. Potency, µM (top dose mostly 36.5 µM), for the others: at the top dose activity change, negative = inhibition, usual class: inhibitors. 330,000 compounds, 0.46% hits. AID 720580, 2013; calls by dose curve; tested in A549 cells; also: potency is read from the fitted curve at half-maximal effect; nearly all actives have a fitted effect of over 30% in size
VACV mCherry inh: qHTS for Stage-Specific Inhibitors of Vaccinia Orthopoxvirus: mCherry Reporter Primary qHTS. Vaccinia virus mCherry reporter infection, fluorescence. Potency, µM (top dose mostly 36.5 µM), for the others: at the top dose activity change, negative = inhibition, actives largely listed as inhibitors. 310,000 compounds, 0.63% hits. AID 720579, 2013; calls by dose curve; tested in A549 cells; also: potency is read from the fitted curve at half-maximal effect; nearly all actives have a fitted effect of over 35% in size
HCMV antiviral: qHTS Assay for inhibitors of the human cytomegalovirus (HCMV) | 410,000 compounds, 4.5% hits | HFF cells, HCMV-luciferase reporter, 72 h; hits give low values | activity change, negative = inhibition, % at 57.5 µM; in the data active = activity change below about -60%; inconclusive = no clear call, values can overlap the other calls; inactive = above about -39%
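Steps: HFFs plated, 16 h 37C; compounds added; HCMV-luciferase added to MOI 1 PFU/cell; 72 h 37C; OneGlo reagent, 5 min room temperature; luminescence read, normalized to controls.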
LmPK inhibitor: qHTS Assay for Inhibitors of Leishmania Mexicana Pyruvate Kinase (LmPK); purified LmPK, Kinase-Glo ATP luminescence, 1 h; Potency, µM (series often up to 57.5 µM), inactives show top-dose activity change, negative = inhibition, most hits filed as inhibitors; 290,000 compounds, 0.37% hits; also: potency is read from the fitted curve at half-maximal effect
Target sequence (Q27686 whole entry, looked up): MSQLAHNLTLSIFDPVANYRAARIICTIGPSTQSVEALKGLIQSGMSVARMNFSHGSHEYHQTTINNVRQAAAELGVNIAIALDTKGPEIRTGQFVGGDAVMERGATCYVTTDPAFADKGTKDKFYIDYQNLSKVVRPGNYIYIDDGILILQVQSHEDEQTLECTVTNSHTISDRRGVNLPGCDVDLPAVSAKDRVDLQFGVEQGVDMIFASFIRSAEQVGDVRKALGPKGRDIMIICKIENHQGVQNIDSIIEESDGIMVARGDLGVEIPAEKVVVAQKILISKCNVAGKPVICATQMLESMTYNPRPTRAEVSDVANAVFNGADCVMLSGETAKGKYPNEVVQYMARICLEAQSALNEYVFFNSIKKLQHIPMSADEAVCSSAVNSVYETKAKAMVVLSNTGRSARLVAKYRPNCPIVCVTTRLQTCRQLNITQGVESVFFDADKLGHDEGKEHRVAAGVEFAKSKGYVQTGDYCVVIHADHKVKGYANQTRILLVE
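In 50 mM imidazole pH 7.2 with 7 mM MgCl2, LmPK (0.1 nM) turned over PEP (0.5 mM) and ADP (0.1 mM) for 1 h at room temperature. Luciferase read-out of ATP.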
* marks the source's active call; other numbers are inactive results; i = inactive; ? = inconclusive; · = not tested or not shown; + = active, no number; [ ] = dose if it differs, or a comment. Compounds with a hit are over-represented: about 5% of the library has one in this group of screens. Unless noted, calls follow the shape of the dose curve; as a rule, active = well fitted curve in the direction sought with a large enough effect; inconclusive = small, poorly fitted or top-dose-only effect, or another doubt; inactive = no such curve, though single readings can be large; an effect the other way counts as inactive or inconclusive. % is scaled to controls: 0 for no effect and ±100 for the full control effect.

SMILES | Tb PYK inh | Vaccinia Venus | VACV mCherry inh | HCMV antiviral | LmPK inhibitor
CN1CCN(C(=O)CCCN2C(=O)/C(=C/c3cccc(Br)c3)SC2=S)CC1 | 1.9% | 47.3% | -24.8% | -84.5* | -20.2%
COc1cccc(NC(=O)CNC(=O)c2ccc(C)o2)c1 | -5.5% | -6.3% | -13.5% | 35.9 | -11.5%
CCN1C(=O)c2ccccc2Sc2ccc(C(=O)NC(C)C)cc21 | 1.5% | · | · | -101.4* | -6.8%
COc1ccc(OC)c(/C=N/NC(=O)C(=O)N2CCCCCC2)c1 | -9.3% | -5.4% | -12.3% | 22.3 | -12.2%
COc1ccc(N(CC(=O)Nc2ccc3c(c2)OCCO3)S(=O)(=O)c2c(C)nn(C)c2C)cc1 | -7.2% | · | · | 2.8 | 14.0%
Cc1ccc(C)c(-c2nnc(NC(=O)CCS(=O)(=O)c3ccccc3)o2)c1 | -2.5% | -12.7% | -1.7% | 0.7 | ·
COc1cc(C2C(C(=O)c3ccco3)=C(O)C(=O)N2Cc2ccccc2)ccc1O (stereo unspecified) | 3.0% | -6.1% | 5.6% | 6.0 | 3.0%
CCn1cc(C(=O)NCCc2ccc(Cl)cc2)c(=O)c2cc(S(=O)(=O)N3CCc4ccccc4C3)ccc21 | 1.0% | -22.8% | ? | 18.2 | ·
COC(=O)c1c(NC(=O)CCCOc2ccc(C(C)(C)C)cc2)sc2c1C(C(=O)OC)CC2 (stereo unspecified) | -12.0% | -7.0%[7.34 µM] | -0.3%[7.34 µM] | -83.6* | ·
CC(SC(=S)N1CCOCC1)C(=O)O (stereo unspecified) | -1.8% | -5.3% | -9.1%[1.46 µM] | -11.2 | -0.3%
C/C(=N/NS(=O)(=O)c1ccc(C)c(C)c1)c1c[nH]c2ccccc12 | -17.2% | · | · | -17.6 | 4.5%
CCOc1ccc(CCNC(=O)c2cc3sccc3n2C)cc1OCC | 1.8% | -13.5% | -21.3% | -11.1 | 4.1%
Clc1cccc(Cc2c(-c3ccco3)nc3ccc(Br)cn23)c1 | ? | 12.2% | 6.2% | 25.1 | ·
O=C1C=CC(=O)N1CCNc1ncc(C(F)(F)F)cc1Cl | ? | -28.4% | ? | -95.5* | 2.5%
Cn1cccc1C(=O)OCC(=O)N1CCc2ccccc2C1 | -2.5% | -26.7% | -15.5% | -61.1* | ·
O=C(CCl)Nc1cn(-c2ccccc2)nc1-c1ccccc1 | 4.6% | · | · | -95.7* | 0.6%
Fc1cccc(/C=N/Nc2nncc3ccccc23)c1 | -12.2% | · | · | 200.8 | -17.7%
Cc1ccc(-c2ccc(CN3C(CC(C)C)C(=O)N(Cc4cn(CCC5OCCO5)nn4)CCS3(=O)=O)cc2)cc1 (stereo unspecified) | 9.6% | ? | ? | -101.2* | ·
O=C(NCC(=O)N1CCN(Cc2ccccc2)CC1)c1cc(Cl)cc([N+](=O)[O-])c1 | -5.4% | · | · | -86.5* | ·
COc1ccc(C(=O)Nc2cccc(C)n2)cc1S(=O)(=O)N1CCCc2ccccc21 | 7.1% | -16.5% | -23.1% | -72.4* | ·
Cc1ccc(C(=O)Nc2ccc(-c3cn4cccnc4n3)cc2)cc1C | 5.3% | 5.0% | -6.2% | -18.9 | ·
Cc1cc(C(=O)COc2cccnc2[N+](=O)[O-])c(C)n1-c1ccccc1 | 0.6% | -4.7% | -21.4% | -98.8* | -1.5%
Oc1ccccc1/C=N/Nc1nc2ccccc2o1 | 0.4% | ? | ? | + | -10.8%
O=c1c2ccccc2c(C=Nc2ccc(S(=O)(=O)Nc3ncccn3)cc2)c(O)n1-c1cccc(Cl)c1 | · | · | · | -6.7 | 6.0%
Cc1cc(C)n(-c2ccc(C(=O)Nc3cccc(S(=O)(=O)N4CCCC4)c3)cc2)n1 | 0.1% | -10.4% | i | -72.3* | 1.5%
CCOc1ccc(NC(=O)Cn2nc(-c3ccccc3Cl)n(CC)c2=S)cc1 | 3.4% | ? | · | -61.6* | 1.8%
